Assay outcomes as filed in PubChem BioAssay.
The entries come from a sample that favours hits as a whole.
ALOX12 inh = Primary qHTS assay for inhibitors of human arachidonate 12S-lipoxygenase (ALOX12): Round 2; 580,000 tested, 1.1% active; purified 12hLO, xylenol orange hydroperoxide absorbance; Potency, µM (titrated, usually from 108 µM), without a hit: at the top dose activity change, negative = inhibition, usual class: inhibitors; note: % is set by controls: 0 for no effect and ±100 for the full control effect
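Purified human 12hLO at 150 nM in 25 mM Hepes, 0.01% Triton X-100, pH 7.0, preincubated 15 min at room temperature with compound. Reaction started with 40 uM arachidonic acid, 30 min at room temperature. Hydroperoxide measured by Fe-xylenol orange, 573/405 nm absorbance ratio.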
GRP78 ERSR act = qHTS for Inducers of the Endoplasmic Reticulum Stress Response (ERSR) in Human Glioma: qHTS; 420,000 tested, 0.02% active; Potency, µM, for the others: top-dose activation, usual class: activators; U87-MG GRP78 promoter luciferase reporter, 16 h; note: series mostly up to about 76 µM; % of control where 0% means no effect; nearly all actives have a fitted effect of over 35% in size
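ERSR induction read as luciferase luminescence (Bright-Glo, 10 min at room temperature) in stably transfected human U87-MG glioma cells exposed to compounds for 16 h, using GRP78 as sensor.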
G9a block = qHTS Assay for Inhibitors of Histone Lysine Methyltransferase G9a; Histone-lysine N-methyltransferase EHMT2 (Homo sapiens), Q96KQ7; G9a H3K9 monomethylation, AlphaScreen, 2 h; Potency, µM (top dose mostly 102 µM), for inactives: at the top dose activity, negative = inhibition, hits mostly inhibitors; 350,000 tested, 8.8% active; AID 504332, 2011; note: % is set by controls: 0 for no effect and ±100 for the full control effect; nearly all actives have a fitted effect of over 75% in size
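Compounds were preincubated with 20 nM G9a for 15 min, after which biotinylated H3K9 peptide (500 nM) and SAM (20 uM) started a 2 h room-temperature reaction. Monomethylated product was quantified by antibody-based AlphaScreen chemiluminescence.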
VDR inhibitor = Inhibitors of the vitamin D receptor (VDR): qHTS. Vitamin D3 receptor (Homo sapiens), P11473. VDR-SRC2-3 peptide fluorescence polarization, 2 h. Potency, µM, for the others: max response, negative = inhibition, most hits filed as inhibitors. 400,000 tested, 0.93% active; note: % is set by controls: 0 for no effect and ±100 for the full control effect
Target sequence (P11473 whole entry, looked up): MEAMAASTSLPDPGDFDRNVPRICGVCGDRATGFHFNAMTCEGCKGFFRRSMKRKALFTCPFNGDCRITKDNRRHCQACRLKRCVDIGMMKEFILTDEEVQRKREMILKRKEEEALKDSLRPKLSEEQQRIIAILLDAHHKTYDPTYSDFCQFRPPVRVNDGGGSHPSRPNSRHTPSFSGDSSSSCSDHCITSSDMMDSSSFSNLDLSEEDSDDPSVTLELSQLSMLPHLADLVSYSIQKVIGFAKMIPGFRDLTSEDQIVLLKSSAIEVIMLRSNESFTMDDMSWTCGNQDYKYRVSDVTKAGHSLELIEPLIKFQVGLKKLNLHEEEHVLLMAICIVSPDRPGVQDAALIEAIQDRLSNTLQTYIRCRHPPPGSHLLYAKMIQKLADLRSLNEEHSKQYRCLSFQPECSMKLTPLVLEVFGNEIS
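Fluorescence polarization assay of small-molecule disruption of VDR binding to coregulator peptide SRC2-3. Compounds and controls pin-transferred, then read after 2 h incubation at ambient room temperature.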
Sfp PPTase inh = qHTS Assay for Inhibitors of Bacillus subtilis Sfp phosphopantetheinyl transferase (PPTase); 4'-phosphopantetheinyl transferase ffp (Bacillus subtilis), Q9F4F7; Biochemical Sfp PPTase activity, qHTS; Potency, µM, for the others: largest response in the series, negative = inhibition, hits mostly inhibitors; 310,000 tested, 3.5% active;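 note: the enzyme is Sfp with the accession as filed and its product quenches rhodamine fluorescence; 0% = enzyme reaction without inhibitor and -100% = no enzyme wells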
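Reaction rates are the 30-min fluorescence difference (ex 525, em 598 nm) in wells containing 15 nM Sfp, 5 uM rhodamine-CoA and 12.5 uM BHQ-2-YbbR at pH 7.6 with 10 mM MgCl2.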
* hit, by the source's call; i = inactive; ? = inconclusive; · = no result shown; [ ] = remark or other dose. Calls come from the whole dose curve; as a rule, active = well fitted curve in the direction sought with a large enough effect; inconclusive = small, poorly fitted or top-dose-only effect, or another doubt; inactive = no such curve, though single readings can be large; an effect the other way counts as inactive or inconclusive. Potency is the fitted concentration of half-maximal effect.

SMILES | ALOX12 inh | GRP78 ERSR act | G9a block | VDR inhibitor | Sfp PPTase inh
O=C(C1CCN(S(=O)(=O)c2ccc(F)cc2)CC1)N1CC=C(c2ccccc2)CC1 | -20.0% | -6.1% | 14.1µM* | 10.6% | 9.3%
CC/C=C1/N=C2C(=O)N(C)C(=O)N=C2N(C)N1 | · | -9.4% | · | -12.6% | ·
COCCNc1ncnc2ccc(-c3ccc(N(C)C)cc3)cc12 | ? | -0.8% | -26.5%[0.501 µM] | 39.8µM* | -28.3%
COc1ccc(Nc2nc(C(=O)N(CCO)Cc3ccccc3)cs2)cc1 | ? | -2.2% | 44.7µM* | 9.1% | -7.3%
COC(=O)c1ccc(NC(=S)NC(=O)C2CCC2)cc1 | ? | 5.1% | 79.4µM* | ? | -4.4%
CCN(CC)CC(C)OC(=O)c1cccc(F)c1 (stereo not given) | -16.5% | · | · | · | ·
O=C(Nc1ccccc1)N1CCCC(c2nn(-c3ccc(Cl)cc3)c(=O)[nH]2)C1 (stereo not given) | 3.1% | · | · | · | ·
COc1cccc2c1OC1(CCN(C)CC1)N1N=C(c3ccccc3)CC21 (stereo not given) | -6.9% | · | · | · | ·
Cc1cc2[nH]c(=S)[nH]c2cc1C | ? | 4.5% | 1.78µM* | -11.7% | 35.5µM*
Fc1cccc(NC(=S)N2CCn3cccc3C2c2cccnc2)c1 (stereo not given) | 2.2% | -1.0% | 50.1µM* | -8.6% | 2.3%
CC[C@@H](C)[C@@H](CO[C@@H](Cc1ccccc1)C(=O)N[C@@H](CCS(C)(=O)=O)C(=O)OC(C)C)NC[C@@H](N)CS | ? | -1.2% | 22.4µM* | 10µM* | -27.1%
Cc1cccc(NC(=O)C2CCCC2)c1C | 17.0% | · | · | · | ·
O=C1N=c2ccccc2=C1c1[nH]c(=S)[nH]c1O | -11.7% | -4.7% | ? | 3.2% | -0.5%
C/C(CC(=O)NC12CC3CC(CC(C3)C1)C2)=N\NC(=O)c1cnccn1 | 2.9% | -0.7% | -2.3%[59 µM] | -26.9% | 50.1µM*
NC(=S)N/N=C/c1ccc(-c2ccccc2)o1 | i | 1.3% | 6.31µM* | -18.7% | 3.6%
N#C/C(=C\c1ccccc1)C(=O)Nc1nncs1 | ? | 0.8% | 50.1µM* | 2.1% | -6.0%
CCN1CCCc2cc(CN(CCN3CCOCC3)C(=S)Nc3cccc(Cl)c3)ccc21 | -4.8% | -1.8% | ? | 19.8% | 13.9%
CCOC(=O)C(=O)NNc1ccc(Cl)cc1 | ? | -4.5% | ? | -0.8% | 2.2%
Nc1ccc([N+](=O)[O-])cc1C(=O)O | -26.5% | · | · | · | ·
O=C1NCc2ccccc2CC12CCN(Cc1ccc(F)cc1O)CC2 | 1.6%[6.33 µM] | · | · | · | ·
Nc1cc(Br)c(N)c(Br)c1 | 0.0% | -2.3% | 50.1µM* | 2.2% | -0.9%
COc1ccc2[nH]c(=O)c(CNc3cc(C)ccc3C)cc2c1 | 21.3% | -3.2% | ? | 17.4% | 50.1µM*
CCOC(=O)C1=C(C)Nc2nc(SCc3cccc(C)c3)nn2C1c1cccs1 (stereo not given) | 23.2% | · | · | · | ·
O=C(NCCCN1CCOCC1)c1ccc2c(=O)n(-c3ccc(F)c(Cl)c3)c(=S)[nH]c2c1 | -29.0% | -1.8% | 39.8µM* | -6.9% | -4.6%
O=C(CCN1CCOCC1)c1ccccc1 | -3.9% | -0.8% | 44.7µM* | -52.8% | 11.9%
Cc1cc[n+](CC(=O)c2ccc(NC(=O)c3ccccc3)cc2)c2ccccc12 | 380.5% | -5.2% | 39.8µM* | 3.9% | -6.0%
C/C=C(\C)C(=O)NCCN1C2=NC[C@H](C)N2C[C@@H]1Cc1ccc(OC)cc1 | 0.8% | -2.7% | · | -10.0% | 9.3%
Cc1oc(-c2ccccc2F)nc1Cn1c(SCc2ccccc2F)nc2ccncc21 | -13.3% | -1.3% | 12.6µM* | 2.3% | ·
COc1ccc(NC(=O)Cn2cccc2-c2nc(-c3ccccc3)no2)cc1OC | -2.8% | · | · | · | ·
Fc1ccc(N2CCN(Cc3csc4c3CCCC4)CC2)cc1 | -15.9% | · | · | · | ·
